# Screening results: PubChem BioAssay, National Center for Advancing Translational Sciences (NCATS)
# ClpP mod = qHTS Assay for Activators of ClpP; purified B. subtilis ClpP, FRET peptide cleavage, 20 min; hit rate 1.9% among 340,000; AID 651965, 2013; Potency, µM (doses to about 57.5 µM); ATP-dependent Clp protease proteolytic subunit (Bacillus subtilis (strain 168)), P80244; active = well fitted falling curve with a large enough effect; inconclusive = small, poorly fitted or top-dose-only effect; inactive = no such curve, though single readings can be large or run the other way; note: the source files actives as falling curves though it sought activators and does not explain the sign; nearly all actives have a fitted effect of over 65% in size
# Target sequence (P80244 whole entry, looked up): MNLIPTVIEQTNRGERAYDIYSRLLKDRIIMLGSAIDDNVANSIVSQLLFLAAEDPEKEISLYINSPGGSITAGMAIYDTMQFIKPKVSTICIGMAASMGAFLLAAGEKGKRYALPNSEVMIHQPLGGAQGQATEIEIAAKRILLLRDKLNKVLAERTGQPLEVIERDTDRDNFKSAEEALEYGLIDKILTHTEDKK
#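 ClpP 10 microg/mL final, pH 8 Tris/KCl buffer with BSA, glycerol, Tween-20; compound pinned in; FRET-FV substrate; RT 20 min; Ex320/Em430; ΔFRET vs ADEP 5.8 microM, DMSO, no enzyme.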
# IL-1B inflam inh = blocks inflammasome-driven IL-1 beta release; THP-1 LPS/ATP IL-1B secretion, AlphaLISA, 16 h; hits give low values; activity change, % at 57.5 µM; hit rate 4.7% among 360,000; AID 743279; in the data active = activity change below about -50%; inconclusive = mostly about -30% to -49%
#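 THP-1 cells pretreated 1 hr with compounds (up to 57.5 uM final), then stimulated with LPS (250 ng/mL final) plus ATP (1.25 mM final); secreted IL-1B measured by AlphaLISA after 16 hr, decreased signal indicating inhibition.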
# DRD3 agonist = agonists of human D3 dopamine receptor | max activation, % | P35462 | hit rate 0.58% among 410,000 | D3R DiscoveRx beta-arrestin cells, luminescence, 90 min | AID 652048; in the data active = max activation above about 30%
# Target sequence (P35462 whole entry, looked up): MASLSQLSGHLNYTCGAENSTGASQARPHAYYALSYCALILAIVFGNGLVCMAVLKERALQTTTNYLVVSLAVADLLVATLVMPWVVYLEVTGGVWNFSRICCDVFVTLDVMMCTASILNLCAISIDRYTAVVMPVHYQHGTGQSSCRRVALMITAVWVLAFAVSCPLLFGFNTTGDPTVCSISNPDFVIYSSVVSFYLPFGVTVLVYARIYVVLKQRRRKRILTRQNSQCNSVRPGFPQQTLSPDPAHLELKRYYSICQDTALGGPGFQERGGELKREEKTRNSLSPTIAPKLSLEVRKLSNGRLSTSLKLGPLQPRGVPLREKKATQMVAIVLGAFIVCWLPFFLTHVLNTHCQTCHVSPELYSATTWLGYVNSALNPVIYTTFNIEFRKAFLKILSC
#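 Cells at 1500/well, incubated overnight, then treated with pinned compounds (dopamine as control) for 90 min at 37 degrees C. DiscoveRx reagent added for 30 - 60 minutes at room temperature; luminescence read.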
# D3 antag = D3 dopamine receptor (human) antagonism; D3R cells, DiscoveRx beta-arrestin luminescence, antagonist mode; hits give low values; max response, negative = inhibition, %; hit rate 2.5% among 360,000; in the data active = max response below about -50%; inconclusive = no clear call, values can overlap the other calls
#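 Cells plated overnight at 1500 cells/well, then exposed to library compounds with dopamine controls for 90 minutes at 37 degrees C. DiscoveRx reagent added for 30–60 minutes at room temperature; luminescence read, quantitative HTS format.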
# TDP1 cell noCPT = qHTS for Inhibitors of human tyrosyl-DNA phosphodiesterase 1 (TDP1): qHTS in cells in absence of CPT; hit rate 15% among 420,000; Potency, µM (doses to about 46.2 µM), most hits filed as inhibitors; DT40 Tdp1-/- hTDP1 cells, no CPT, ATP luminescence, 48 h; note: nearly all actives have a fitted effect of over 55% in size
#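 Readout: luminescence from CellTiter-Glo after 30 min in the dark at RT. Cells: DT40 Tdp1-/- with stable hTDP1, 400/well. Exposure: compounds alone, ≥48 hr, 37 °C.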
# TDP1 cell CPT = DT40-hTDP1 cell growth loss with CPT | hit rate 12% among 420,000 | Potency, µM (titrated, usually from 46.2 µM), most hits filed as inhibitors | chicken DT40 Tdp1-/-;hTDP1 cells + 20 nM CPT, ATP luminescence, 48 h; note: nearly all actives have a fitted effect of over 55% in size
#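 Chicken DT40 Tdp1-/- cells stably complemented with human TDP1 were seeded at 400 cells/well in medium containing 20 nM camptothecin, exposed to pin-transferred compounds, and grown at 37 °C for at least 48 hr. Viability was read as ATP luminescence.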
# Hits are given with their value; . = inactive; ? = inconclusive; / = no result given; [ ] = remark or other dose. The list is not random: actives were taken first. Their share in the collection is about 21%. Unless noted, calls come from the whole dose curve; as a rule, active = well fitted inhibition curve with a large enough effect; inconclusive = small, poorly fitted or top-dose-only effect; inactive = flat fitted curve, though single readings scatter.
SMILES,ClpP mod,IL-1B inflam inh,DRD3 agonist,D3 antag,TDP1 cell noCPT,TDP1 cell CPT
Cc1[nH]n(-c2nc(-c3ccccc3F)cc(=O)[nH]2)c(=O)c1CCO,/,.,.,.,.,.
C=CCn1c(=O)c(C(=O)Nc2ccc(C)cn2)c(O)c2ccccc21,.,.,.,.,18µM,?
Cc1nnc(N2CCC(C(=O)NC3CCCCC3)CC2)c2nn(-c3ccc(Cl)cc3)c(C)c12,.,/,.,/,.,.
CC1CN(CCOc2ccc(Cl)cc2Cl)CC(C)O1 (configuration not stated),.,.,.,.,?,.
CC(C)[C@H](NC(=O)c1cccc(S(=O)(=O)N2CCOCC2)c1)C(=O)OCC(=O)Nc1cccc(Br)c1,.,.,.,.,.,.
COc1ccc(Cc2nnc(NC(=O)c3ccc(OC)c(OC)c3)s2)cc1OC,.,.,42,.,.,.
CCOc1ccccc1CNc1nc2nc(C)cc(C)n2n1,.,/,.,/,.,?
Cc1ccc2cc(/C=C/C(=O)c3ccco3)c(Cl)nc2c1,/,/,.,.,21µM,10µM
O=C(NNS(=O)(=O)c1ccccc1[N+](=O)[O-])c1ccc(O)cc1,.,.,.,?,.,.
CCC(Oc1cc(Cl)ccc1Cl)C(=O)N1CCCN(C)CC1 (configuration not stated),.,.,.,.,.,.
CCC1=Nc2cc(C(=O)NCCc3ccc(OC)c(OC)c3)ccc2Sc2ccccc21,.,/,.,/,23µM,16µM
CC1CN(C(=O)c2cc(S(=O)(=O)N3CCCC3)ccc2Cl)CC(C)O1 (configuration not stated),.,.,.,.,?,.
CCc1ccc2c(c1)c(=O)c(S(=O)(=O)c1ccccc1)cn2CC(=O)Nc1cc(C)ccc1C,.,/,.,/,.,.
Cc1ccc(-c2nn3c(C)nnc3s2)cc1NCc1c(F)cccc1Cl,.,.,.,.,18µM,18µM
COc1cccc(/C=N/NC(=O)c2ccc(-c3ccccc3)cc2)c1O,.,.,.,.,4.6µM,5.2µM
CCOC(=O)c1ccc(N2C(=O)c3n[nH]c(-c4cccs4)c3C2c2ccc(C)cc2)cc1 (configuration not stated),.,/,.,/,.,.
CN(C)c1ccc(-c2csc(C(O)c3ccc(F)c(F)c3)n2)cc1 (configuration not stated),.,.,.,.,15µM,16µM
Cc1ccc(OCCCN2C(=O)C(=O)c3cccc(C)c32)cc1,.,.,.,.,15µM,7.3µM
CC(NS(=O)(=O)c1ccc(OCC(=O)NCc2ccncc2)cc1)c1ccccc1 (configuration not stated),/,.,.,.,.,.
CC(C)(C)c1ccc(-c2noc(CCC(=O)NCC3CCCO3)n2)cc1 (configuration not stated),.,.,.,.,?,21µM
COc1cccc(Oc2ccc(N/C=C/C(=O)C(C)(C)C)cc2)c1,/,-65,.,.,?,.
O=C(N[C@@H](Cc1ccccc1)C(=O)N1CCN(S(=O)(=O)c2ccc(F)cc2)CC1)c1ccco1,.,.,.,.,21µM,15µM
COc1ccc(/C=N/NC(=O)c2nc(-c3ccccc3)cc(-c3ccccc3)n2)cc1,?,-80,.,.,26µM,?
COCCNC(=O)c1cnn(-c2ccc(C)cc2C)c1C1CCN(C(=O)OC(C)(C)C)CC1,.,/,.,/,?,?
O=C1c2ccccc2C2=Nc3ccccc3SC(c3ccc(Cl)cc3)C12 (configuration not stated),.,.,.,.,?,?
SMILES,ClpP mod,IL-1B inflam inh,DRD3 agonist,D3 antag,TDP1 cell noCPT,TDP1 cell CPT
CCCN1C(=O)S/C(=C\c2ccc(N3CCOCC3)o2)C1=O,/,-98,.,.,21µM,?
COc1ccc(C(=O)N=C2SC3CS(=O)(=O)CC3N2Cc2ccc(F)cc2)cc1 (configuration not stated),.,.,.,.,.,.
CCOc1cc(/C=N/Nc2nc(-c3cccs3)c(NC(C)=O)s2)ccc1O,/,-60.4,.,.,13µM,.
C[C@@H](C(=O)NCCc1ccccc1F)N1C(=O)N2CCc3c([nH]c4ccccc34)[C@@]2(C)C1=O,.,.,.,.,9.2µM,11.6µM
O=C(Nc1ccc(-c2cnco2)cc1)c1ccc(Cl)cc1,.,?,.,.,.,.
O=C1CN(C(=O)c2ccc(Br)o2)C(c2ccccc2)c2cc(Cl)ccc2N1 (configuration not stated),.,.,.,.,?,15µM
COc1ccc(NC(=O)c2ccc(NC(=O)c3cccs3)cc2)cc1,.,.,.,.,.,.
Cc1cccc(Nc2nc(-c3ccc(O)cc3O)cs2)n1,/,-90.0,.,.,?,.
Cc1ccc(OCc2ccc(C(=O)NCc3cccnc3)cc2)cc1C,/,-54,.,.,5.2µM,3.3µM
Cc1cccc(-n2ccc(=O)c(C(=O)Nc3ccc(S(=O)(=O)Nc4onc(C)c4C)cc3)n2)c1,/,.,.,.,.,.
COc1ccc(NC(=O)CSc2nc3ccccc3nc2N2CCCCC2)cc1,.,.,.,.,?,?
CC(=O)Nc1ccccc1-c1cccc2nccn12,.,.,.,.,.,.
Cc1c(C(=O)NCCc2cccnc2)cnn1-c1ncc2c(n1)-c1ccccc1CC2,/,/,/,/,?,.[9.04 µM]
COc1ccc(-c2nc3ccc(C)cc3c(=O)o2)cc1OC,.,.,.,.,.,.
COC(=O)c1ccccc1N/C=C1\CCc2c(c(C)nn2-c2ccccn2)C1=O,?,.,.,.,?,16µM
CC(=O)N1CCOc2cc(S(=O)(=O)NCc3ccccc3Cl)c(Cl)cc21,.,/,.,/,.,?
COc1ccc(-c2coc3cc4oc(=O)c5ccccc5c4cc23)cc1F,?,.,.,.,0.65µM,0.82µM
O=[N+]([O-])c1cccc(-c2nnc3n2CCCCC3)c1,/,.,.,.,.,.
CN(C)C(=O)CCc1nc(-c2ccc(C(C)(C)C)cc2)no1,.,.,.,.,21µM,16µM
O=C(N/N=C/C(Br)=C\c1ccccc1)c1ccco1,/,?,.,.,9.2µM,6.5µM
Cc1cccc(N2CCN(CC(=O)Nc3ccc(S(=O)(=O)N4CCOCC4)cc3)CC2)c1C,.,.,.,.,9.2µM,15µM
